Data from PubChem BioAssay (NCATS).
Active and inactive are the calls of the source. The rule behind the calls is not given here.

System: HIV-1 nucleocapsid protein NCp7 (binding to TG oligonucleotide)
Assay: HIV Nucleocapsid (AID 346);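 note: potency is for inhibitors that block NC binding and lower polarization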
Details: HIV-1 NC / fluorescein-TGTGTGTG probe, fluorescence polarization
Procedure: NCGC Assay Overview: HIV-1 nucleocapsid protein (HIV-1 NC) is a small (6.5 kDa) basic zinc-finger protein which participates in packaging of viral genomic RNA. The spacing and metal-chelating residues (3 Cys, 1 His) of the Cys-X2-Cys-X4-His-X4-Cys Zn fingers are conserved among all known retroviruses (J. Med. Chem. 1998, 41, 1371-1381). HIV-1 NC was assayed for its binding to the consensus sequence single-stranded 5'-TGTGTGTG. […] High salt was included to increase the stringency of binding and inhibitor screen. Reducing agents and zinc were present to stabilize the nucleocapsid zinc-finger protein.
NCGC Assay Protocol Summary: Buffer. Hepes pH 7.5, 250mM NaCl, 1uM ZnCl2. 0.004% polyethylene glycol 20000. TCEP (100 uM) and 2-Mercaptoethanol (5 mM), added fresh the day of the experiment. Reagents/Controls. 10 nM TG4xF only in columns 3 and 4 as negative control. 10 nM TG4xF/100 nM HIV-1 NC in columns 1, 2, 5-48. Titration of control compound NSC-13778 (from 20 mM, then 1:2) pin-transferred to column 2. Assay Steps. Two uL of reagents were dispensed to 1536-well Kalypsys black plates. The plates were centrifuged for 1 min at 1000 rpm. Compounds and controls (20 nL) were transferred via Kalypsys PinTool. The plates were incubated for 1 hr at room temperature, and then read on ViewLux (Perkin-Elmer). High-throughput CCD imager using fluorescein polarization filter set and 45 seconds exposure time.
Potency is the fitted concentration of half-maximal effect.

SMILES	Potency
O=C(Nc1cccc(F)c1)N1CC[C@@]2(CCCN(S(=O)(=O)c3ccccc3)C2)C1	> 20 µM (inactive)
Cc1noc(C)c1-c1ccc2ncnc(Nc3ccccc3)c2c1	> 20 µM (inactive)
Cc1cccc(CNc2ccnc(-c3cccnc3)n2)c1	> 20 µM (inactive)
CCNc1ncc2nc(-c3ccc(Cl)cc3)c(=O)n(C[C@H]3CCCO3)c2n1	> 4 µM (inactive)
CN(C)Cc1ccccc1-c1cc(NCc2ccccc2)ncn1	> 20 µM (inactive)
CN1CCN(c2cc(-c3ccc(N(C)C)cc3)ncn2)CC1	> 20 µM (inactive)
O=C(Nc1cccc(F)c1)N1CC2(CCN(C(=O)c3csnn3)CC2)C1	> 20 µM (inactive)
Cc1cnc(CNc2ncncc2-c2ccccc2Cl)cn1	> 20 µM (inactive)
O=C(c1ccncc1)N1CCC2(CC1)CCN(c1ccncc1)CC2	> 20 µM (inactive)
COCCn1c(=O)c(CCc2ccccc2)nc2cnc(N3CCN(C)CC3)nc21	> 20 µM (inactive)
N#Cc1cccc(NC(=O)N2CC[C@@]3(CCCN(C(=O)c4cc(C(F)(F)F)cc(C(F)(F)F)c4)C3)C2)c1	> 20 µM (inactive)
N#Cc1ccc(CN2CCCC3(CCN(C(=O)c4csnn4)CC3)C2)cc1	> 20 µM (inactive)
O=S(=O)(c1ccccc1)N1CCC2(CCCN(c3ncccn3)C2)CC1	> 20 µM (inactive)
COc1ccccc1CNc1ncnc2ccc(-c3ccc(N(C)C)cc3)cc12	> 20 µM (inactive)
CS(=O)(=O)Nc1cccc(-c2nc(NCCN3CCOCC3)c3ccccc3n2)c1	> 20 µM (inactive)
COC(=O)N1CCC2(CCCN(C(=O)Nc3cccc(F)c3)C2)CC1	> 20 µM (inactive)
CN1CCN(c2ncc3ncc(=O)n(CCc4ccccc4)c3n2)CC1	> 20 µM (inactive)
COc1ccc(NC(=O)N2CC[C@@]3(CCCN(C(C)=O)C3)C2)cc1	> 20 µM (inactive)
O=C(c1cccc(F)c1)N1CCC2(CC1)CCN(c1ccncc1)CC2	> 20 µM (inactive)
COc1cccc(Cn2c(=O)cnc3cnc(N4CCN(C)CC4)nc32)c1	> 20 µM (inactive)

SMILES	Potency
COc1ccc(-n2c(=O)c(CCc3ccccc3)nc3cncnc32)cc1	> 20 µM (inactive)
COc1ccc(NC(=O)N2CC3(CCNCC3)C2)cc1	> 20 µM (inactive)
COc1ccc(Nc2ncc3nc(-c4cccs4)c(=O)n(Cc4cccc(OC)c4)c3n2)cc1	16 µM (inactive)
CN1CCN(c2ncnc3ccc(-c4cccnc4)cc23)CC1	> 20 µM (inactive)
Cc1noc(C)c1-c1ccc2ncnc(N(C)C)c2c1	> 20 µM (inactive)
COc1ccc(-n2c(=O)cnc3cnc(OC)nc32)cc1	> 20 µM (inactive)
COc1cccc(Cn2c(=O)c(-c3ccccc3)nc3cnc(N4CCN(C)CC4)nc32)c1	> 20 µM (inactive)
COC(=O)N1CCC2(CC1)CN(C(=O)Nc1cccc(F)c1)C2	> 20 µM (inactive)
COCC(=O)N1CCC[C@@]2(CCN(Cc3ccc(C#N)cc3)C2)C1	> 20 µM (inactive)
O=c1cnc2cncnc2n1Cc1ccccc1Cl	> 20 µM (inactive)
O=c1c(-c2ccc(F)c(F)c2)nc2cncnc2n1C1CC1	> 20 µM (inactive)
CN(C)C(=O)c1ccc(-c2nc(Nc3ccc(F)cc3)c3ccccc3n2)cc1	> 20 µM (inactive)
Cn1c(=O)cnc2cnc(Oc3ccccc3)nc21	> 20 µM (inactive)
N#Cc1ccc(CN2CC[C@@]3(CCCN(C(=O)c4ccncc4)C3)C2)cc1	> 20 µM (inactive)
COc1ccc(Oc2ncc3nc(C)c(=O)n(C)c3n2)cc1	> 20 µM (inactive)
O=C(c1cnccn1)N1CCC2(CCCN(c3ccc(-c4ccccc4)cc3)C2)CC1	> 20 µM (inactive)
Cc1cnc(CNc2nc(-c3cccnc3)nc3ccccc23)cn1	> 20 µM (inactive)
Cn1cc(-c2nc3cnc(N4CCNCC4)nc3n(C)c2=O)c2ccccc21	> 20 µM (inactive)
CN(Cc1ccco1)c1ncnc2ccc(-c3ccc4c(c3)OCO4)cc12	> 20 µM (inactive)
COc1cccc(-c2ccc3ncnc(NCc4cccs4)c3c2)c1	> 20 µM (inactive)
